Laboratory results reported in the supplement of paper PMC6555819.

Tests used:
Assay in all cases: PBM binding z-score (relative to random genomic background probes); higher = stronger binding; sequences stand for … in GC…GCGATTGACAGCGTAGAATGAAGG
[1] = test system: FXR:RXRa (NR concentration 270 nM, RXRa partner concentration 90 nM)
Method in brief: (§1)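 Antibodies against each partner of ligand-free nuclear receptor dimers (one per run) detected binding on custom Agilent 4×180K protein-binding microarrays after 1 h incubation. The double-stranded probes had 34-nt variable regions carrying direct-repeat seeds, single-nucleotide variants, half-site ablations and random human genomic background sequences. Binding z-scores, from regression-normalized fluorescence, use the random background probes as reference.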

[2] = test system: LXRa:RXRa (NR concentration 270 nM, RXRa partner concentration 90 nM)
Method in brief: as §1

[3] = test system: LXRa homodimer (NR concentration 270 nM)
Method in brief: as §1

[4] = test system: LXRb:RXRa (NR concentration 270 nM, RXRa partner concentration 90 nM)
Method in brief: as §1

[5] = test system: LXRb homodimer (NR concentration 270 nM)
Method in brief: as §1

[6] = test system: PPARa:RXRa (NR concentration 270 nM, RXRa partner concentration 90 nM)
Method in brief: as §1

[7] = test system: PPARg:RXRa (NR concentration 180 nM, RXRa partner concentration 90 nM)
Method in brief: as §1

[8] = test system: PPARg:RXRa 270nM:90nM, anti-RXR (NR concentration 270 nM, RXRa partner concentration 90 nM)
Method in brief: as §1

[9] = test system: PPARg:RXRa 30nM:10nM, anti-RXR (NR concentration 30 nM, RXRa partner concentration 10 nM)
Method in brief: as §1

[10] = test system: PPARg:RXRa 90nM:30nM, anti-RXR (NR concentration 90 nM, RXRa partner concentration 30 nM)
Method in brief: as §1

[11] = test system: PPARg:RXRa DBDmut IVT, anti-RXR (DBD mutation: RXRa K156A/R161A, NR concentration 270 nM, RXRa partner concentration 90 nM)
Method in brief: as §1

[12] = test system: PPARg:RXRa IVT, anti-PPARg (NR concentration 270 nM, RXRa partner concentration 90 nM)
Method in brief: as §1

[13] = test system: PPARg DBDmut:RXRa IVT, anti-PPARg (DBD mutation: PPARg1 K132A/R137A, NR concentration 270 nM, RXRa partner concentration 90 nM)
Method in brief: as §1

[14] = test system: PPARg DBDmut IVT, anti-PPARg (DBD mutation: PPARg1 K132A/R137A, NR concentration 270 nM)
Method in brief: as §1

[15] = test system: PPARg homodimer (NR concentration 180 nM)
Method in brief: as §1

[16] = test system: PXR:RXRa (NR concentration 270 nM, RXRa partner concentration 90 nM)
Method in brief: as §1

[17] = test system: PXR homodimer (NR concentration 270 nM)
Method in brief: as §1

[18] = test system: RARa:RXR (NR concentration 270 nM, RXRa partner concentration 90 nM)
Method in brief: as §1

[19] = test system: RARa homodimer (NR concentration 270 nM)
Method in brief: as §1

[20] = test system: RARb:RXRa (NR concentration 270 nM, RXRa partner concentration 90 nM)
Method in brief: as §1

Row | Sequence | PBM binding z-score [1] | PBM binding z-score [2] | PBM binding z-score [3] | PBM binding z-score [4] | PBM binding z-score [5] | PBM binding z-score [6] | PBM binding z-score [7] | PBM binding z-score [8] | PBM binding z-score [9] | PBM binding z-score [10] | PBM binding z-score [11] | PBM binding z-score [12] | PBM binding z-score [13] | PBM binding z-score [14] | PBM binding z-score [15] | PBM binding z-score [16] | PBM binding z-score [17] | PBM binding z-score [18] | PBM binding z-score [19] | PBM binding z-score [20]
1 | TAGCCTAGGTCATTTGGCCAGTATAGTACGCATC | 4.44 | 3.74 | 1.16 | 2.71 | 1.07 | 3.48 | 2.06 | 2.03 | 0.424 | 1.5 | 1.38 | 2.47 | 0.221 | 0.0367 | 0.566 | 1.61 | -0.0591 | 2.08 | -0.227 | 3.67
2 | CGTCAAAGTTCAACTAAGGTAACGTATAGCACGC | 7.12 | 6.07 | 4.63 | 4.52 | 2.2 | 5.23 | 5.1 | 5.56 | 2.29 | 4.48 | 0.646 | 2.49 | 2.35 | 1.51 | 3.82 | 5.78 | 5.22 | 4.65 | 2.34 | –
3 | TAGCCAAGGTCATTCAGGGGCCAGTATAGAAAGC | 7.35 | 5.84 | 1.66 | 4.6 | 2.35 | 5.19 | 4.6 | 4.81 | 1.47 | 3.17 | 1.73 | 3 | 1.11 | 0.966 | 3.14 | 4.91 | 1.43 | 5.72 | 0.389 | 5.06
4 | CCAACTAGGTCATTGACAGGACAGTGAATAGTAA | 4.34 | 3.06 | 0.961 | 2.18 | 0.671 | 3.92 | 5.95 | 5.66 | 2.77 | 5.03 | 7.67 | 7.49 | 1.99 | 0.953 | 1.89 | 1.68 | 0.805 | 2.23 | 1.58 | 3.77
5 | CCTAGTTGGTCAGGAGGCCACACACCGGATATGA | 0.457 | 0.364 | 0.335 | 0.191 | 0.0739 | 0.181 | 0.848 | 0.732 | 0.118 | 0.128 | 0.654 | 1.37 | 0.117 | -0.424 | 0.805 | -0.041 | 0.627 | -0.174 | 0.55 | 1.23
6 | CCTAGCAGGCCAGGTTCACTCAAGCATTTCGCTT | 0.117 | 0.554 | -0.238 | 0.666 | -0.142 | 0.874 | -0.212 | -0.0179 | -0.854 | -0.512 | 0.866 | -0.316 | -1.77 | -0.982 | -0.179 | 0.776 | 0.391 | 0.488 | -0.298 | 0.579
7 | GCTGCAAGGTCAACTGATGGTCAGCTAAAGCTCG | 7.53 | 5.93 | 0.917 | 4.54 | 1.33 | 5.97 | 4.81 | 5.67 | 1.77 | 3.97 | 3.15 | 3.5 | 0.338 | -0.136 | 2.93 | 4.58 | 0.331 | 5.36 | 0.743 | –
8 | CGTCCAAGGGCAGCAGGTCAGTGAAAGCGACGTG | 0.137 | -0.0372 | -0.847 | -0.105 | -1.37 | 0.938 | 0.305 | 0.501 | -0.617 | -0.019 | 0.8 | 0.701 | -0.933 | -1.17 | 0.592 | 0.274 | -0.825 | 0.723 | -0.64 | –
9 | ATATGAAGGTTATCGGGTCATTCAGTTTGCGCAT | 4.04 | 3.38 | 1.74 | 3.02 | 0.891 | 4.1 | 4.21 | 4.21 | 1.52 | 3.11 | 3.47 | 4.42 | 1.16 | 1.48 | 2.47 | 3.93 | 8.15 | 4.44 | 0.435 | –
10 | TGAATGACGTTAAAGATCAGGGAACGTGGCGTCG | -0.238 | -0.18 | -0.178 | -0.538 | 0.178 | -0.0143 | 0.989 | 1.26 | 0.931 | 1.28 | -1.13 | 0.0329 | 0.97 | 0.284 | -0.272 | -0.444 | -0.0558 | -0.209 | 0.184 | -0.171
11 | CCTTACGGGTCACTGACAGGTCATAGCATTTGGA | 5.83 | 5.72 | 2.3 | 4.51 | -0.00143 | 5.36 | 4.81 | 5.35 | 2.02 | 4.03 | 3.69 | 3.99 | 0.0751 | 0.785 | 4.06 | 5.34 | 0.53 | 6.69 | 1.34 | 4.53
12 | TAGCCTAGGTCAAGCGGGCCAGTATAGTGTCGGC | 4.12 | 3.15 | 0.0899 | 1.78 | -0.385 | 3.62 | 2.12 | 2.59 | 0.103 | 1.32 | 2.36 | 2.99 | -0.422 | -0.858 | 0.96 | 1.38 | -0.618 | 2.42 | -0.521 | 4.04
13 | ATCGAATGGTCGAAGGTGAGTATACCCACCCGAA | -0.229 | -0.228 | -0.451 | -0.362 | -0.158 | 0.153 | 1.07 | 1.34 | 0.48 | 1.31 | -0.883 | 0.182 | 0.483 | 0.223 | 0.138 | -0.0379 | -0.408 | 0.334 | 0.141 | –
14 | CCTGCTAGGTCTATGGTCAGCTAAAGCAGCTCGC | -0.302 | -0.394 | -0.393 | -0.493 | -0.41 | -0.509 | -0.485 | 0.268 | -1.04 | -0.432 | -0.291 | -0.225 | -0.749 | -1.11 | -0.133 | -0.569 | -0.846 | -0.37 | -0.766 | –
15 | TATTGTAGATCAAAGGTTAAGAAAGCCGAAGCCT | 1.52 | 2.61 | 0.529 | 2.07 | 0.724 | 4.99 | 8.15 | 8.41 | 7.59 | 9.21 | 1.27 | 4.2 | 1.1 | 1.23 | 1.87 | 2.16 | 0.399 | 3.1 | 0.703 | 2.07
